Entries with a potency or affinity are not part of this list. Records with an inconclusive call do not appear. The source made the active and inactive calls.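 The calls were made as follows: active = viability loss with half-maximal concentration at most twice the top valid dose, at 8, 24 and 48 hours; inconclusive = timepoint results disagree; inactive = inactive at all three timepoints.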

The nature of the experiment: SNB-75 astrocytoma cell viability loss, late-stage follow-up, mechanism study for HRAS target identification, CellTiter-Glo ATP luminescence, several timepoints, dry powder (AID 720624). (ATP-based viability assays read luminescence as a measure of living cells.)

Take `Cc1onc(C(=O)N2CCN(C(c3ccncc3)c3ccncc3)CC2)c1[N+](=O)[O-]`: the compound was classed as inactive.
